Assay results taken from PubChem BioAssay AID642 (Vanderbilt High Throughput Screening Facility, 2007).
Hit rate of the full screen: of about 2,200 compounds, about 2,000 (91%) were called active.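 How the source made its calls: active means luminescence in either of two replicates above the same-plate mean plus 3 SD of the low-dose dopamine control; inactive means the rest.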 So high a share suggests a set chosen from earlier hits. Not all results are given here.

The molecules below were run against D(1A) dopamine receptor (Homo sapiens) (UniProt P21728) (assay: D1 receptor positive allosteric modulators, retest, confirmation, cell-based, HEK293 D1, CRE-luciferase, duplicate (AID 642)). Settings: dopamine EC30 potentiation, at 10 µM, active compounds read high.
D(1A) dopamine receptor (Homo sapiens), sequence (P21728 whole entry, looked up): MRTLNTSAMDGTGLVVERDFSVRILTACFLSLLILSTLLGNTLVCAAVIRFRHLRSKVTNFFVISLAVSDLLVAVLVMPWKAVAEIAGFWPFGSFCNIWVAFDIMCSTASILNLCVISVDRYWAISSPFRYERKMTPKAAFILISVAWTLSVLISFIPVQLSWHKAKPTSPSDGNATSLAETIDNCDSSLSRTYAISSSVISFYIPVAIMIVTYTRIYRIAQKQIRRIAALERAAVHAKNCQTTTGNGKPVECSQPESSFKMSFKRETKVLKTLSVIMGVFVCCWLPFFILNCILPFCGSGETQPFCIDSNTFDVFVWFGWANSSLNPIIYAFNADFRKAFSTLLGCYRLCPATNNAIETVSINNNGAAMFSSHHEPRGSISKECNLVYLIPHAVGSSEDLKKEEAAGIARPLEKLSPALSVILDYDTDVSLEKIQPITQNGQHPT
With `CCC(=NCc1ccco1)c1c(O)n(Cc2ccccc2)c(=O)[nH]c1=O` the luminescence was 18900 (active).
